About 83,000 compounds went through this panel and 20% of them were active in at least one assay; those are over-represented in the sample as a whole.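 Single-concentration screen, 48 h exposure, 96-well plates. Endpoint: percent growth. Below 10 = active.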 A number with no mark means an inactive call. Activity calls are given as the source filed them.
What was measured:
Assay in all cases: NCI-60 one-dose screen, 48 h (100 = growth as untreated, 0 = no growth, -100 = all killed)
Conditions in all cases: 10 µM
SR leukemia = tested on: SR leukemia
RPMI-8226 leukemia = tested on: RPMI-8226 leukemia
OVCAR-8 ovarian = tested on: OVCAR-8 ovarian
OVCAR-5 ovarian = tested on: OVCAR-5 ovarian
OVCAR-4 ovarian = tested on: OVCAR-4 ovarian
SK-OV-3 ovarian = tested on: SK-OV-3 ovarian
IGROV1 ovarian = tested on: IGROV1 ovarian
OVCAR-3 ovarian = tested on: OVCAR-3 ovarian
HS 578T breast = tested on: HS 578T breast
NCI/ADR-RES ovarian = tested on: NCI/ADR-RES ovarian
T-47D breast = tested on: T-47D breast
BT-549 breast = tested on: BT-549 breast
MDA-MB-435 melanoma = tested on: MDA-MB-435 melanoma
SW-620 colon = tested on: SW-620 colon
MCF7 breast = tested on: MCF7 breast
HCT-116 colon = tested on: HCT-116 colon
HCC-2998 colon = tested on: HCC-2998 colon
KM12 colon = tested on: KM12 colon

Row | SMILES | growth (SR leukemia) | growth (RPMI-8226 leukemia) | growth (OVCAR-8 ovarian) | growth (OVCAR-5 ovarian) | growth (OVCAR-4 ovarian) | growth (SK-OV-3 ovarian) | growth (IGROV1 ovarian) | growth (OVCAR-3 ovarian) | growth (HS 578T breast) | growth (NCI/ADR-RES ovarian) | growth (T-47D breast) | growth (BT-549 breast) | growth (MDA-MB-435 melanoma) | growth (SW-620 colon) | growth (MCF7 breast) | growth (HCT-116 colon) | growth (HCC-2998 colon) | growth (KM12 colon)
1 | COc1cc(/C=C2\CCCC3C2=Nc2ccccc2NC3c2cc(OC)c(OC)c(OC)c2)cc(OC)c1OC (stereo unspecified) | 2.76% (active) | -10.9% (active) | 18.7% | 16.5% | 33.5% | 45.4% | -21% (active) | -7.11% (active) | 53.2% | 5.96% (active) | 23.9% | -16.4% (active) | 3.26% (active) | 5.74% (active) | 36.9% | -58.4% (active) | -60.2% (active) | -65.3% (active)
2 | COc1ccc(/C=C2/SC(=S)NC2=O)c(OC)c1OC | 72.4% | 79.4% | 91.5% | 72.8% | 87.7% | 91.1% | 105% | 89.6% | 63.6% | 85.2% | 63.2% | 91.1% | 78.5% | 93.9% | 80.4% | 85.8% | 82.3% | 93.3%
3 | O=C1Cc2cc(CCN3CCN(c4nsc5ccccc45)CC3)c(Cl)cc2N1 | 86% | 78.9% | 93.7% | 108% | 84.1% | 121% | 101% | 97.6% | 103% | 98.4% | 55.2% | 92.6% | 90.9% | 92.9% | 86.1% | 98.8% | 120% | 98.1%
4 | CCN(CCCNc1cc2c(c(N)c1S(=O)(=O)O)C(=O)c1ccccc1C2=O)c1ccccc1 | 118% | 101% | 96.4% | 107% | 109% | 100% | 114% | 111% | 93.5% | 99.8% | 93.1% | 89.2% | 106% | 113% | 107% | 90% | 108% | 107%
5 | OC[C@H]1OC([S-])[C@H](O)[C@@H](O)[C@@H]1O.[Au+] (stereo partly specified) | 41.7% | 80.6% | 104% | 129% | 96.9% | 120% | 119% | 128% | 73.3% | 101% | 85.5% | 87.1% | 83.3% | 101% | 72.8% | 99% | 112% | 114%
6 | CCOC(=O)c1cc(C(=O)c2cc(OC)c(OC)c(OC)c2)n2ccc(-c3cc[n+](CC(=O)c4cc(OC)c(OC)c(OC)c4)cc3)cc12 | -16.4% (active) | -22.2% (active) | 7.09% (active) | 92.5% | -33.2% (active) | 99.3% | 83.2% | 82% | 69.4% | 94.4% | 50.1% | -10.9% (active) | 68.7% | -64.8% (active) | -29.3% (active) | -61.2% (active) | 109% | 45.3%
7 | O=C(CCCCCCC(=O)Nc1ccccc1)NO | 9.82% (active) | 12.8% | 9.38% (active) | 1.38% (active) | 38.3% | 1.71% (active) | 23.7% | -1.79% (active) | 22.2% | -18.2% (active) | -12.6% (active) | 53.9% | -22% (active) | -25.7% (active) | 9.87% (active) | 4.45% (active) | 0.434% (active) | 14.4%
8 | C/C(=N\O)c1ccc(NC(=O)CSc2nnc(-c3ccccc3)n2-c2ccccc2)cc1 | 106% | 91.2% | 84.7% | 86.2% | 87.3% | 39.3% | 76.7% | 81.4% | 62.5% | 90.8% | 79.6% | 20.9% | 100% | 83.1% | 104% | 28.6% | 91.1% | 73.3%
9 | CC(=O)N[C@H](C(=O)N[C@@H](CCCNC(=N)N)C(=O)N[C@@H](CCCCN)C(=O)N[C@@H](CCCNC(=N)N)C(=O)N[C@]1(C)CCCCCC/C=C\CCC[C@@](C)(C(=O)N[C@@H](CCCNC(=N)N)C(=O)N[C@@H](CCC(=O)O)C(=O)N[C@@H](CC(C)C)C(=O)N[C@H](C(=O)N[C@@H](CCC(=O)O)C(N)=O)C(C)C)NC(=O)[C@H](CCC(N)=O)NC(=O)[C@H](CC(C)C)NC(=O)[C@H](CC(C)C)NC(=O)[C@H](CCCNC(=N)N)NC(=O)[C@H](CCCNC(=N)N)NC(=O)[C@H](CC(C)C)NC1=O)C(C)C | 15.4% | 20.9% | -15.5% (active) | 38.3% | 39.6% | 53.1% | 58.8% | -38.9% (active) | -33.9% (active) | 7.03% (active) | -35.7% (active) | -46% (active) | 7.66% (active) | 25.9% | -41.7% (active) | 11.6% | 24.8% | -16.9% (active)
10 | CCCc1cn(CC(=O)Nc2nc3ccccc3s2)nn1 | 110% | 112% | 100% | 98.6% | 109% | 110% | 97.3% | 107% | 101% | 107% | 102% | 103% | 105% | 99.9% | 100% | 101% | 116% | 109%
11 | O=C(/C=C/C=C/c1c(C2CC2)nc2ccccc2c1-c1ccc(F)cc1)c1cccs1 | -6.7% (active) | -26.6% (active) | 18.1% | 1.66% (active) | 24% | 42.6% | 19.1% | -2.17% (active) | 24.4% | 22.9% | 4.82% (active) | 3.45% (active) | 2.03% (active) | 6.11% (active) | 12.4% | -32.6% (active) | -12.9% (active) | 9.97% (active)
12 | CC(=O)C1CCC2C3CC=C4CC(SC(=N)N)CCC4(C)C3CCC12C (stereo unspecified) | -36% (active) | -7.56% (active) | 30.8% | 80.4% | 50.1% | 75% | 35.7% | 63.1% | 72.6% | 38.2% | 40.9% | 76.4% | 9.68% (active) | -75.2% (active) | -2.29% (active) | 1.01% (active) | -52.3% (active) | 31.8%
13 | Cc1ccc(C(=O)C2C(=O)C3CCC2C3)cc1 (stereo unspecified) | 129% | 99.3% | 100% | 99% | 102% | 107% | 113% | 107% | 106% | 99.3% | 108% | 105% | 100% | 104% | 97.5% | 108% | 106% | 107%
14 | O=C(O)c1ccc(-n2cc(CNc3ccc(Oc4ccccc4)cc3)c(-c3ccccc3)n2)cc1 | 38.6% | 73% | 92.3% | 98.9% | 81.4% | 112% | 86.4% | 86.9% | 105% | 90.1% | 75% | 83.1% | 94.2% | 99.4% | 85.4% | 88.5% | 120% | 80.3%
15 | COc1cc(/C=C2\CCCC3=C2N=C2SC(C)=CN2C3c2cc(OC)c(OC)c(OC)c2)cc(OC)c1OC (stereo unspecified) | 0.0832% (active) | -17% (active) | -9.4% (active) | -15% (active) | 39.6% | 19.3% | 2.86% (active) | -2.36% (active) | 49.9% | 1.74% (active) | 33.1% | -14.5% (active) | 1.99% (active) | -0.154% (active) | 16% | -86.2% (active) | -88% (active) | -80.4% (active)
16 | COc1cc2c(Nc3ccc(-c4ccc(N)cc4)cc3)ncnc2c(OC)c1OC | 31.8% | 39.5% | 41.2% | 40.1% | 51.4% | 36.1% | 22.5% | 41.4% | 70.6% | 48.9% | 83% | 85.5% | 7.13% (active) | 14.4% | 36.1% | 58.3% | 4.99% (active) | 3.42% (active)
17 | Cc1ccc(Cl)cc1NC(=O)CCl | 43.2% | 43.8% | 88% | 136% | 76.9% | 93.5% | 64.4% | 99% | 94.2% | 102% | 77.6% | 57.2% | 83.1% | 73.7% | 67.8% | 62.9% | 114% | 96.1%
